HTT aggregate = reduces HttQ103-GFP aggregates in PC12 cells; PC12 HttQ103-GFP aggregates, Acumen cytometry, 40 h; Potency, µM (titrated, usually from 46.1 µM), hits mostly inhibitors; 220,000 compounds, 1.1% hits; AID 1688; note: nearly all actives have a fitted effect of over 60% in size
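Using laser scanning cytometry, GFP-positive aggregates were counted after lysis of PC12 cells induced with 100 nM tebufenozide to express HTT exon 1 Q103–GFP. Compounds were tested in titration.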
ALDH1A1 inh = blocks purified human ALDH1A1 activity. AID 1030. Potency, µM (top dose mostly 75.3 µM), hits mostly inhibitors. Purified ALDH1A1, NADH fluorescence, propionaldehyde substrate. 220,000 compounds, 7.3% hits; active = well fitted inhibition curve with a large enough effect, not every such curve was filed as active; inconclusive = small, poorly fitted or top-dose-only effect, or another doubt; inactive = no such curve, though single readings can be large or run the other way
Target sequence (P00352 whole entry, looked up): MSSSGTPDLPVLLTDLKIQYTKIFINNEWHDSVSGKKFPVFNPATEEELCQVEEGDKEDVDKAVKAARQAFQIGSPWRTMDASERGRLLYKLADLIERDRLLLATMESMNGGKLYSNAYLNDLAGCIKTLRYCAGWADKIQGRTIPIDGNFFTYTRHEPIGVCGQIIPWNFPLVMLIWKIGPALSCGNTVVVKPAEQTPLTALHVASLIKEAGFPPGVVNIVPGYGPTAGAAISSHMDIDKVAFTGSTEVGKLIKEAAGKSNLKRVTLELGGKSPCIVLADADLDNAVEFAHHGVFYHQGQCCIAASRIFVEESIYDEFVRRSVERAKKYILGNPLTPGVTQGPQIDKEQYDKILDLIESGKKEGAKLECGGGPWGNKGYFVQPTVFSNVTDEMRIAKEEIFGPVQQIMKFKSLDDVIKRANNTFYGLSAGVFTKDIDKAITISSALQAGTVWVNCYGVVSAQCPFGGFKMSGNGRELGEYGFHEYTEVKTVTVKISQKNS
Lamin A splicing = modulators of lamin A splicing. HeLa LMNA splicing GFP/RFP minigene ratio, 48 h. Potency, µM (top dose mostly 46.1 µM), most hits filed as inhibitors. 200,000 compounds, 0.01% hits. AID 1487; active = well fitted inhibition curve with a large enough effect in the signal ratio, with a control signal flat, not every such curve was filed as active; inconclusive = small, poorly fitted or top-dose-only effect, or effect the other way, or a change in a side signal; the % refers to the signal ratio
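S3 HeLa cells stably expressing lamin A-EGFP splicing minigene plus DsRed2, 600 cells/well, 48 h compound exposure at 37C. Laser-scanning cytometry; analysed as GFP (500-530 nm)/RFP (575-640 nm) total intensity ratio; 0.5% DMSO vehicle.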
HPGD inh = HPGD (human) dehydrogenase inhibition; AID 894; Potency, µM, usual class: inhibitors; P15428; purified HPGD, NADH fluorescence kinetic, PGE2 substrate; 150,000 compounds, 4.3% hits; active = well fitted inhibition curve with a large enough effect, not every such curve was filed as active; inconclusive = small, poorly fitted or top-dose-only effect, or another doubt; inactive = no such curve, though single readings can be large or run the other way
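20 nM HPGD preincubated 15 min at room temperature with compound in 50 mM Tris-HCl pH 8, 0.01% Tween 20. Started with 1 mM NAD+ and 30 uM prostaglandin E2; NADH fluorescence (360/450 nm) read 5 times over 30-s intervals, last minus first.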
HTT ATP protect = protects HTT-Q103 PC12 cells, measured by ATP. AID 1471. Potency, µM (series often up to 56.4 µM), usual class: activators. PC12 HTT-Q103 induced, cytoprotection, ATP luminescence, 40 h. 230,000 compounds, 0.14% hits; note: nearly all actives have a fitted effect of over 45% in size
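Rat PC12, Q103 Htt exon1-GFP fusion, ecdysone promoter; tebufenozide inducer 100 nM final; compound titration; qHTS, 1500 cells/well; ATPlite luminescent read.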
KinaseGlo FLuc = blocks Kinase-Glo luciferase, a counter-screen artifact | Kinase-Glo luciferase, ATP luminescence, 8 min | Potency, µM (titrated, usually from 38.3 µM), usual class: inhibitors | AID 1379 | 200,000 compounds, 0.28% hits | Q27757; note: nearly all actives have a fitted effect of over 60% in size
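Inhibition of Kinase-Glo luciferase light generation was assessed at 10 uM ATP in pH 7.2 imidazole buffer, with luminescence measured after eight minutes at ambient temperature.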
Numbers stand for hits; ! = not active in a repeat; [ ] = another dose, or the depositor's remark. An excerpt weighted towards active compounds, which were near 9% of everything screened. Unless noted, calls come from the whole dose curve; as a rule, active = well fitted curve in the direction sought with a large enough effect; inconclusive = small, poorly fitted or top-dose-only effect, or another doubt; inactive = no such curve, though single readings can be large; an effect the other way counts as inactive or inconclusive.

Results for O=C(CC1Sc2ccccc2NC1=O)Nc1cccnc1 (configuration not stated) ?
HTT aggregate: inactive; ALDH1A1 inh: inactive; Lamin A splicing: inactive; HPGD inh: inactive; HTT ATP protect: inactive[10 µM]; KinaseGlo FLuc: inactive

Results for O=C(O)CP(=O)(O)O ?
HTT aggregate: inactive; ALDH1A1 inh: inactive; Lamin A splicing: inconclusive; HPGD inh: 31.6µM!; HTT ATP protect: inconclusive; KinaseGlo FLuc: inactive

How did O=C1/C(=C\c2ccco2)SC(=S)N1Cc1ccccc1 do in these assays?
HTT aggregate: inactive; ALDH1A1 inh: 14.1µM; Lamin A splicing: inconclusive; HPGD inh: inactive; HTT ATP protect: inactive; KinaseGlo FLuc: inactive

Results for CC(C)NC(=O)CSc1nnc(-c2ccc(F)cc2)c2ccccc12 ?
HTT aggregate: inactive; ALDH1A1 inh: inactive; HTT ATP protect: 12.6µM; KinaseGlo FLuc: inactive

Results for COc1ccc(C(=O)/C=C/NCc2ccc(F)cc2)cc1OC ?
HTT aggregate: inactive[9.22 µM]; ALDH1A1 inh: 22µM; HTT ATP protect: inactive[10 µM]

Results for CCOc1ccccc1NC(=O)NC1(C(=O)N2CCOCC2)CCCCC1 ?
HTT aggregate: inactive[9.22 µM]; ALDH1A1 inh: inactive; Lamin A splicing: inactive; HPGD inh: inactive; HTT ATP protect: inactive[10 µM]; KinaseGlo FLuc: inactive

What do the screens show for `O=C(c1ccco1)N1CCN(C(c2ccccc2F)c2nnnn2CC2CCCO2)CC1` (configuration not stated)?
HTT aggregate: inactive; ALDH1A1 inh: inconclusive; Lamin A splicing: inactive; HPGD inh: inactive; HTT ATP protect: inactive[10 µM]; KinaseGlo FLuc: inactive

Results for CC(=O)N1CCN(c2ccc(Nc3nc(C)nc4c3oc3ccccc34)cc2)CC1 ?
HTT aggregate: inactive; ALDH1A1 inh: inconclusive; Lamin A splicing: inconclusive; HPGD inh: inactive; HTT ATP protect: inactive; KinaseGlo FLuc: inactive

What do the screens show for `COc1ccc(CNc2ncnc3ccc(-c4c(C)noc4C)cc23)c(OC)c1`?
ALDH1A1 inh: inactive; Lamin A splicing: 2.82µM; HTT ATP protect: inactive

Results for O=C(CCSCCc1ccccn1)Nc1ccc(Br)cc1F ?
HTT aggregate: inactive; ALDH1A1 inh: inconclusive; Lamin A splicing: inactive; HPGD inh: inconclusive; HTT ATP protect: inactive[10 µM]; KinaseGlo FLuc: inactive

Results for CN(C)CC1(c2ccccc2)CCCC1 ?
HTT aggregate: inactive; ALDH1A1 inh: inactive; Lamin A splicing: inactive; HPGD inh: inactive; HTT ATP protect: inactive[10 µM]; KinaseGlo FLuc: inactive

What do the screens show for `O=C(COc1ccccc1)NCCSc1ccccc1`?
HTT aggregate: inactive; ALDH1A1 inh: inactive; Lamin A splicing: inactive; HPGD inh: inactive; HTT ATP protect: inactive; KinaseGlo FLuc: inactive

Results for Cc1cccc(-n2c(-c3csc(C(C)C)c3)n[nH]c2=S)c1 ?
HTT aggregate: inactive; ALDH1A1 inh: 16µM; Lamin A splicing: inactive; HPGD inh: inconclusive; HTT ATP protect: inactive; KinaseGlo FLuc: inactive

How did O=C(CSC1=NCCS1)Nc1ccc(S(=O)(=O)NC2CCCCC2)cc1 do in these assays?
HTT aggregate: inactive; ALDH1A1 inh: inconclusive; Lamin A splicing: inactive; HPGD inh: 15.8µM; HTT ATP protect: inactive; KinaseGlo FLuc: inactive

What do the screens show for `CCc1noc(C)c1C(=O)Nc1nc(-c2ccc(Cl)cc2Cl)c(C)s1`?
HTT aggregate: inactive; ALDH1A1 inh: inactive; Lamin A splicing: inactive; HPGD inh: inactive; HTT ATP protect: inactive; KinaseGlo FLuc: inactive

What do the screens show for `O=c1c2ccccc2c(C=NCCCN2CCOCC2)c(O)n1Cc1ccc2c(c1)OCO2`?
HTT aggregate: inactive; ALDH1A1 inh: inactive; Lamin A splicing: inconclusive; HTT ATP protect: inactive; KinaseGlo FLuc: inactive

Results for O=C(CCCC(=O)N1CCN(c2ccc([N+](=O)[O-])cc2)CC1)c1ccccc1 ?
HTT aggregate: inactive; ALDH1A1 inh: 28.2µM; Lamin A splicing: inactive; HPGD inh: inactive; HTT ATP protect: inactive[10 µM]; KinaseGlo FLuc: inactive

How did CSc1nnc(-c2ccc(Cl)cc2Cl)o1 do in these assays?
HTT aggregate: inactive; ALDH1A1 inh: inactive; Lamin A splicing: inactive; HPGD inh: inactive; HTT ATP protect: inactive; KinaseGlo FLuc: inactive

Results for C(=C\CSc1nnnn1-c1ccccc1)/CSc1nnnn1-c1ccccc1 ?
HTT aggregate: inactive; ALDH1A1 inh: 0.1µM; Lamin A splicing: inconclusive; HPGD inh: inconclusive; HTT ATP protect: inactive; KinaseGlo FLuc: inactive

Screening data as filed in PubChem BioAssay.
